# Source: PubChem BioAssay (EPA / NIEHS)
# Active and inactive are the calls of the source. The calls were made as follows: active = hit-call score of the fitted dose curve at least 0.9, where 1 is the maximum; inactive = score below 0.9.
# Columns and labels:
# Details in all cases: mRNA level, 48 h; actives raise or lower the signal
# [1] = read-out: ABC Transporter (ABCB1), ABCB1 (gene 5243); assay: LTEA_HepaRG_ABCB1: Life Technologies and Expression Analysis (LTEA) Assay for ABC Transporter (ABCB1) using HepaRG (AID 2283460)
# Procedure, shortened: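 HepaRG cells exposed in duplicate for 48 h in serum-free induction medium to eight half-log concentrations up to 100 uM in 0.5% DMSO. ABCB1 mRNA quantified by qRT-PCR, normalised to ACTB, GAPDH and POLR2A; fitted bidirectionally versus DMSO.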
# [2] = read-out: growth arrest and DNA damage 45 (GADD45B), GADD45B (gene 4616); assay: LTEA_HepaRG_GADD45B: Life Technologies and Expression Analysis (LTEA) Assay for growth arrest and DNA damage 45 (GADD45B) using HepaRG (AID 2283461)
# Procedure, shortened: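 Differentiated human HepaRG cells in serum-free induction medium exposed 48 h in duplicate to eight concentrations, top 100 uM, half-log steps, 0.5% DMSO. GADD45B mRNA by TaqMan qRT-PCR, normalized to ACTB, GAPDH, POLR2A; bidirectional fit versus DMSO.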
# [3] = read-out: ABC Transporter (ABCC3), ABCC3 (gene 8714); assay: LTEA_HepaRG_ABCC3: Life Technologies and Expression Analysis (LTEA) Assay for ABC Transporter (ABCC3) using HepaRG (AID 2283462)
# Procedure, shortened: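 Differentiated human HepaRG cells exposed 48 h in serum-free induction medium, 0.5% DMSO vehicle, 8-point half-log series to 100 uM in duplicate. ABCC3 mRNA by qRT-PCR, normalised to ACTB, GAPDH, POLR2A; bidirectional fit vs DMSO.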
# [4] = read-out: ABC Transporter (ABCB11), ABCB11 (gene 8647); assay: LTEA_HepaRG_ABCB11: Life Technologies and Expression Analysis (LTEA) Assay for ABC Transporter (ABCB11) using HepaRG (AID 2283463)
# Procedure, shortened: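 Differentiated human HepaRG cells in serum-free induction medium, dosed in duplicate for 48 h. Eight-point half-log series from 100 uM in 0.5% DMSO; ABCB11 mRNA by qRT-PCR, normalized to ACTB, GAPDH, POLR2A, fitted bidirectionally versus DMSO.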
# [5] = read-out: ABC Transporter (ABCC2), ABCC2 (gene 1244); assay: LTEA_HepaRG_ABCC2: Life Technologies and Expression Analysis (LTEA) Assay for ABC Transporter (ABCC2) using HepaRG (AID 2283464)
# Procedure, shortened: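 Differentiated HepaRG cells in serum-free induction medium exposed 48 h to eight half-log concentrations up to 100 uM, 0.5% DMSO, in duplicate. ABCC2 mRNA measured by qRT-PCR (TaqMan, Fluidigm), normalized to ACTB, GAPDH and POLR2A. Fitted in both directions against DMSO.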
# [6] = read-out: Broad substrate specificity ATP-binding cassette transporter ABCG2 (Homo sapiens) (UniProt Q9UNQ0); assay: LTEA_HepaRG_ABCG2: Life Technologies and Expression Analysis (LTEA) Assay for ABC Transporter (ABCG2) using HepaRG (AID 2283465)
# Procedure, shortened: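 Differentiated HepaRG cells were exposed for 48 h in serum-free induction medium to 8 half-log concentrations, top 100 uM, in 0.5% DMSO. ABCG2 mRNA was measured by qRT-PCR, normalized to ACTB, GAPDH and POLR2A, with bidirectional fitting versus DMSO.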
# [7] = read-out: ATP-citrate lyase (ACLY), ACLY (gene 47); assay: LTEA_HepaRG_ACLY: Life Technologies and Expression Analysis (LTEA) Assay for ATP-citrate lyase (ACLY) using HepaRG (AID 2283466)
# Procedure, shortened: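 Differentiated HepaRG cells exposed 48 h in serum-free induction medium to eight half-log concentrations up to 100 uM in 0.5% DMSO, duplicates. Transcript measured by Fluidigm TaqMan qRT-PCR, normalized to ACTB, GAPDH, POLR2A; bidirectional fit versus DMSO.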
# [8] = read-out: Peroxisomal acyl-coenzyme A oxidase 1 (ACOX1) gene, ACOX1 (gene 51); assay: LTEA_HepaRG_ACOX1: Life Technologies and Expression Analysis (LTEA) Assay for Peroxisomal acyl-coenzyme A oxidase 1 (ACOX1) gene using HepaRG (AID 2283467)
# Procedure, shortened: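 HepaRG cells, plated 48 h then switched to serum-free induction medium, were exposed in duplicate for 48 h to 8-point half-log concentrations up to 100 uM in 0.5% DMSO. ACOX1 mRNA was measured by qRT-PCR, normalized to ACTB/GAPDH/POLR2A, and fitted bidirectionally versus DMSO.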
# [9] = read-out: Alkaline Phosphatase, Placental (ALPP) gene, ALPP (gene 250); assay: LTEA_HepaRG_ALPP: Life Technologies and Expression Analysis (LTEA) Assay for Alkaline Phosphatase, Placental (ALPP) gene using HepaRG (AID 2283468)
# Procedure, shortened: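 HepaRG cells plated 48 h, then exposed in duplicate for 48 h in serum-free induction medium to 8-point half-log series from 100 uM in 0.5% DMSO. ALPP mRNA by TaqMan qRT-PCR, normalized to ACTB/GAPDH/POLR2A; bidirectional fit versus DMSO.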
# [10] = read-out: Bcl-2 (BAD) gene, BAD (gene 572); assay: LTEA_HepaRG_BAD: Life Technologies and Expression Analysis (LTEA) Assay for Bcl-2 (BAD) gene using HepaRG (AID 2283469)
# Procedure, shortened: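 Differentiated HepaRG cells were exposed in duplicate in 0.5% DMSO for 48 h to eight-point half-log concentrations up to 100 uM. BAD mRNA was measured by Fluidigm TaqMan qRT-PCR, normalized to ACTB, GAPDH and POLR2A, and fitted bidirectionally against DMSO.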
# [11] = read-out: Bcl-2 (BAX) gene, BAX (gene 581); assay: LTEA_HepaRG_BAX: Life Technologies and Expression Analysis (LTEA) Assay for Bcl-2 (BAX) gene using HepaRG (AID 2283470)
# Procedure, shortened: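 HepaRG (human liver), 48 h exposure, duplicate wells. 8-pt curve, half-log from 100 uM, 0.5% DMSO. BAX transcript by TaqMan qRT-PCR; ACTB/GAPDH/POLR2A normalization; gain or loss vs DMSO baseline.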
# [12] = read-out: adenosine kinase (ADK) gene, ADK (gene 132); assay: LTEA_HepaRG_ADK: Life Technologies and Expression Analysis (LTEA) Assay for adenosine kinase (ADK) gene using HepaRG (AID 2283471)
# Procedure, shortened: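 Differentiated HepaRG cells dosed 48 h in serum-free induction medium, 0.5% DMSO vehicle, eight half-log concentrations from 100 uM, in duplicate. ADK mRNA by TaqMan qRT-PCR normalised to ACTB, GAPDH, POLR2A; bidirectional fit versus DMSO.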
# [13] = read-out: Alpha-fetoprotein (AFP) gene, AFP (gene 174); assay: LTEA_HepaRG_AFP: Life Technologies and Expression Analysis (LTEA) Assay for Alpha-fetoprotein (AFP) gene using HepaRG (AID 2283472)
# Procedure, shortened: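 HepaRG, single lot; 48 h post-plating -> serum-free induction medium; cpd 8-pt, 100 uM top, half-log, 0.5% DMSO, duplicate, 48 h. RNA -> qRT-PCR AFP, norm ACTB/GAPDH/POLR2A. Bidirectional fit vs DMSO.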
# [14] = read-out: BCL2L11 (gene 10018); assay: LTEA_HepaRG_BCL2L11: Life Technologies and Expression Analysis (LTEA) Assay for Bcl-2 (BCL2L11) gene using HepaRG (AID 2283473)
# Procedure, shortened: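 Differentiated human HepaRG cells were exposed 48 h in serum-free induction medium to eight half-log concentrations up to 100 uM in 0.5% DMSO, in duplicate. BCL2L11 mRNA was quantified by TaqMan qRT-PCR, normalized to ACTB, GAPDH and POLR2A; induction or repression fitted versus DMSO.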
# [15] = read-out: Apolipoprotein A-V (APOA5) gene, APOA5 (gene 116519); assay: LTEA_HepaRG_APOA5: Life Technologies and Expression Analysis (LTEA) Assay for Apolipoprotein A-V (APOA5) gene using HepaRG (AID 2283474)
# Procedure, shortened: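 Differentiated HepaRG cells in serum-free induction medium, exposed 48 h in duplicate to eight half-log concentrations topping at 100 uM (0.5% DMSO). APOA5 mRNA by Fluidigm TaqMan qRT-PCR, normalized to ACTB, GAPDH and POLR2A; bidirectional fit versus DMSO.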
# [16] = read-out: Apoptosis regulator Bcl-2 (Homo sapiens) (UniProt P10415); assay: LTEA_HepaRG_BCL2: Life Technologies and Expression Analysis (LTEA) Assay for Bcl-2 gene using HepaRG (AID 2283475)
# Procedure, shortened: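 HepaRG, plated 48 h then switched to serum-free induction medium; dosed 48 h, 8 conc. (max 100 uM, half-log steps), duplicate, 0.5% DMSO. Lysis in RLT, RNA isolated, TaqMan qRT-PCR for BCL2; ACTB/GAPDH/POLR2A normalisation; bidirectional fit vs DMSO.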
# [17] = read-out: Bcl-2 (BID) gene, BID (gene 637); assay: LTEA_HepaRG_BID: Life Technologies and Expression Analysis (LTEA) Assay for Bcl-2 (BID) gene using HepaRG (AID 2283476)
# Procedure, shortened: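 Transcript levels of BID, measured by qRT-PCR and normalized to three housekeeping genes, were fitted bidirectionally against DMSO controls. Cells were HepaRG, dosed 48 h at up to 100 uM.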
# [18] = read-out: Caspase-3 (Homo sapiens) (UniProt P42574); assay: LTEA_HepaRG_CASP3: Life Technologies and Expression Analysis (LTEA) Assay for cysteine-aspartic acid protease (CASP3) using HepaRG (AID 2283477)
# Procedure, shortened: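 Differentiated HepaRG cells, plated 48 h, were treated in duplicate in serum-free induction medium for 48 h with eight half-log concentrations up to 100 uM in 0.5% DMSO. CASP3 mRNA measured by qRT-PCR, normalized to ACTB, GAPDH, POLR2A.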
# [19] = read-out: Cytochrome P450 (CYP24A1), CYP24A1 (gene 1591); assay: LTEA_HepaRG_CYP24A1: Life Technologies and Expression Analysis (LTEA) Assay for Cytochrome P450 (CYP24A1) using HepaRG (AID 2283478)
# Procedure, shortened: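 HepaRG cells plated 48 h, then exposed in duplicate in serum-free induction medium for 48 h to 8-point half-log series from 100 uM in 0.5% DMSO. CYP24A1 mRNA by Fluidigm qRT-PCR, normalized to ACTB, GAPDH, POLR2A; bidirectional fit versus DMSO.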
# [20] = read-out: Cytochrome P450 (CYP1A2), CYP1A2 (gene 1544); assay: LTEA_HepaRG_CYP1A2: Life Technologies and Expression Analysis (LTEA) Assay for Cytochrome P450 (CYP1A2) using HepaRG (AID 2283479)
# Procedure, shortened: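 Differentiated human HepaRG cells in serum-free induction medium exposed 48 hours in duplicate to 8 half-log concentrations from 100 uM, 0.5% DMSO. CYP1A2 mRNA quantified by qRT-PCR, normalized to ACTB, GAPDH and POLR2A; bidirectional fitting versus DMSO.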
# Caspase-3 (Homo sapiens), sequence (P42574 whole entry, looked up): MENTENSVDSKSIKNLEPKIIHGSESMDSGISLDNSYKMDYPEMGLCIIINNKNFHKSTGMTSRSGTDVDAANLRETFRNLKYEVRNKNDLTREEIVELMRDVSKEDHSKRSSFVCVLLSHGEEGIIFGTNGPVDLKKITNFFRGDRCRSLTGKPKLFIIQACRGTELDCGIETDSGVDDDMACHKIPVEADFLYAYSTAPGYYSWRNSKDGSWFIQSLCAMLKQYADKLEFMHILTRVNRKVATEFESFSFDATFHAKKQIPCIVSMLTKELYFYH
# Apoptosis regulator Bcl-2 (Homo sapiens), sequence (P10415 whole entry, looked up): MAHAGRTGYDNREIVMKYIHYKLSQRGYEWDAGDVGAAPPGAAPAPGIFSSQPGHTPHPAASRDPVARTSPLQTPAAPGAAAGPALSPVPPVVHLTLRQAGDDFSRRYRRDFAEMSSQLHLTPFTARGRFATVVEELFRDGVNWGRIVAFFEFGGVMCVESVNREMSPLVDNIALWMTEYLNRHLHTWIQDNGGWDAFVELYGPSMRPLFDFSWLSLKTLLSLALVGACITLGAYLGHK
# Broad substrate specificity ATP-binding cassette transporter ABCG2 (Homo sapiens), sequence (Q9UNQ0 whole entry, looked up): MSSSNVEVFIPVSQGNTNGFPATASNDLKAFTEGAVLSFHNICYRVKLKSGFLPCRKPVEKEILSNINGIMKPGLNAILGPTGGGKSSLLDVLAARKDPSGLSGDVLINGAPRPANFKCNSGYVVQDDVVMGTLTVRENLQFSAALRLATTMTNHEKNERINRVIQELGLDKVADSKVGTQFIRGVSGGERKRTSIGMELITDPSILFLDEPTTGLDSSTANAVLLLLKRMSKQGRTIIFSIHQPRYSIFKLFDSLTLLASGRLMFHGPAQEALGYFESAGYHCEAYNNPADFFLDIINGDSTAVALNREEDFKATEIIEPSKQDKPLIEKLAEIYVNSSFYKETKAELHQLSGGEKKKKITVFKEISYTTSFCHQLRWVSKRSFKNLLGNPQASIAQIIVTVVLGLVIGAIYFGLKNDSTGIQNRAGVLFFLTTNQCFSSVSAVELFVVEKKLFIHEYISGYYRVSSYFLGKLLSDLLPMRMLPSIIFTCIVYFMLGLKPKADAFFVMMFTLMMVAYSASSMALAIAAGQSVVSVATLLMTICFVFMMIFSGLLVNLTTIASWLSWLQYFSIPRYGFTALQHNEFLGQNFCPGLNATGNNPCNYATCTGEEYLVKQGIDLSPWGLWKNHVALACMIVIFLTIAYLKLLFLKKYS
smiles,measurement,setting,value
CCCN(CC)CC1COC2(CCC(C(C)(C)C)CC2)O1 (stereo not given),outcome,[1],inactive
same,outcome,[2],inactive
same,outcome,[3],inactive
same,outcome,[4],inactive
same,outcome,[5],inactive
same,outcome,[6],inactive
same,outcome,[7],inactive
same,outcome,[8],inactive
same,outcome,[9],inactive
same,outcome,[10],inactive
same,outcome,[11],inactive
same,outcome,[12],inactive
same,outcome,[13],inactive
same,outcome,[14],inactive
same,outcome,[15],inactive
same,outcome,[16],inactive
same,outcome,[17],inactive
same,outcome,[18],inactive
same,outcome,[19],inactive
same,outcome,[20],inactive
N#CN=C1SCCN1Cc1ccc(Cl)nc1,outcome,[1],inactive
same,outcome,[2],inactive
same,outcome,[3],inactive
same,outcome,[4],inactive
same,outcome,[5],inactive
same,outcome,[6],inactive
same,outcome,[7],inactive
same,outcome,[8],inactive
same,outcome,[9],inactive
same,outcome,[10],inactive
same,outcome,[11],inactive
same,outcome,[12],inactive
same,outcome,[13],inactive
same,outcome,[14],inactive
same,outcome,[15],inactive
same,outcome,[16],inactive
same,outcome,[17],inactive
same,outcome,[18],inactive
same,outcome,[19],inactive
same,outcome,[20],inactive
COCC(C)N(C(=O)CCl)c1c(C)csc1C (stereo not given),outcome,[1],inactive
same,AC50,[2],74.1 µM (active)
same,outcome,[3],inactive
same,AC50,[4],50 µM (active)
same,AC50,[5],32.6 µM (active)
same,outcome,[6],inactive
same,outcome,[7],inactive
same,outcome,[8],inactive
same,outcome,[9],inactive
same,outcome,[10],inactive
same,outcome,[11],inactive
same,outcome,[12],inactive
same,outcome,[13],inactive
same,outcome,[14],inactive
same,outcome,[15],inactive
same,outcome,[16],inactive
same,outcome,[17],inactive
same,outcome,[18],inactive
same,outcome,[19],inactive
same,outcome,[20],inactive
